This is an account of results in the supplement of paper PMC6411743.

± gives the standard deviation of the averaged measurements. Targets with the largest changes are over-represented here; the source holds about 5,400 in all.

Compound in this assay: Nc1nc2c(ncn2[C@@H]2O[C@H](COP(=O)(O)OP(=O)(O)OP(=O)(O)O)[C@@H](O)[C@H]2O)c(=O)[nH]1 [guanosine triphosphate]
The assay can be described thus: NP40-soluble protein abundance relative to vehicle (solubility fold change) (ratio); higher = more soluble protein in presence of GTP. The procedure:
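Solubility proteome profiling in Jurkat crude lysate. Lysate was treated with Mg-GTP (0.1-10 mM) for 10 min at room temperature and 3 min at 37 °C, then solubilised with 0.8% NP40 and benzonase, followed by ultracentrifugation. Proteins were quantified by TMT10 LC-MS/MS; the value is the NP40-soluble abundance relative to the NP40-processed vehicle, from 3 independent experiments.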

Sequence of UniProt Q9Y485 (Q9Y485 whole entry, one chain of several): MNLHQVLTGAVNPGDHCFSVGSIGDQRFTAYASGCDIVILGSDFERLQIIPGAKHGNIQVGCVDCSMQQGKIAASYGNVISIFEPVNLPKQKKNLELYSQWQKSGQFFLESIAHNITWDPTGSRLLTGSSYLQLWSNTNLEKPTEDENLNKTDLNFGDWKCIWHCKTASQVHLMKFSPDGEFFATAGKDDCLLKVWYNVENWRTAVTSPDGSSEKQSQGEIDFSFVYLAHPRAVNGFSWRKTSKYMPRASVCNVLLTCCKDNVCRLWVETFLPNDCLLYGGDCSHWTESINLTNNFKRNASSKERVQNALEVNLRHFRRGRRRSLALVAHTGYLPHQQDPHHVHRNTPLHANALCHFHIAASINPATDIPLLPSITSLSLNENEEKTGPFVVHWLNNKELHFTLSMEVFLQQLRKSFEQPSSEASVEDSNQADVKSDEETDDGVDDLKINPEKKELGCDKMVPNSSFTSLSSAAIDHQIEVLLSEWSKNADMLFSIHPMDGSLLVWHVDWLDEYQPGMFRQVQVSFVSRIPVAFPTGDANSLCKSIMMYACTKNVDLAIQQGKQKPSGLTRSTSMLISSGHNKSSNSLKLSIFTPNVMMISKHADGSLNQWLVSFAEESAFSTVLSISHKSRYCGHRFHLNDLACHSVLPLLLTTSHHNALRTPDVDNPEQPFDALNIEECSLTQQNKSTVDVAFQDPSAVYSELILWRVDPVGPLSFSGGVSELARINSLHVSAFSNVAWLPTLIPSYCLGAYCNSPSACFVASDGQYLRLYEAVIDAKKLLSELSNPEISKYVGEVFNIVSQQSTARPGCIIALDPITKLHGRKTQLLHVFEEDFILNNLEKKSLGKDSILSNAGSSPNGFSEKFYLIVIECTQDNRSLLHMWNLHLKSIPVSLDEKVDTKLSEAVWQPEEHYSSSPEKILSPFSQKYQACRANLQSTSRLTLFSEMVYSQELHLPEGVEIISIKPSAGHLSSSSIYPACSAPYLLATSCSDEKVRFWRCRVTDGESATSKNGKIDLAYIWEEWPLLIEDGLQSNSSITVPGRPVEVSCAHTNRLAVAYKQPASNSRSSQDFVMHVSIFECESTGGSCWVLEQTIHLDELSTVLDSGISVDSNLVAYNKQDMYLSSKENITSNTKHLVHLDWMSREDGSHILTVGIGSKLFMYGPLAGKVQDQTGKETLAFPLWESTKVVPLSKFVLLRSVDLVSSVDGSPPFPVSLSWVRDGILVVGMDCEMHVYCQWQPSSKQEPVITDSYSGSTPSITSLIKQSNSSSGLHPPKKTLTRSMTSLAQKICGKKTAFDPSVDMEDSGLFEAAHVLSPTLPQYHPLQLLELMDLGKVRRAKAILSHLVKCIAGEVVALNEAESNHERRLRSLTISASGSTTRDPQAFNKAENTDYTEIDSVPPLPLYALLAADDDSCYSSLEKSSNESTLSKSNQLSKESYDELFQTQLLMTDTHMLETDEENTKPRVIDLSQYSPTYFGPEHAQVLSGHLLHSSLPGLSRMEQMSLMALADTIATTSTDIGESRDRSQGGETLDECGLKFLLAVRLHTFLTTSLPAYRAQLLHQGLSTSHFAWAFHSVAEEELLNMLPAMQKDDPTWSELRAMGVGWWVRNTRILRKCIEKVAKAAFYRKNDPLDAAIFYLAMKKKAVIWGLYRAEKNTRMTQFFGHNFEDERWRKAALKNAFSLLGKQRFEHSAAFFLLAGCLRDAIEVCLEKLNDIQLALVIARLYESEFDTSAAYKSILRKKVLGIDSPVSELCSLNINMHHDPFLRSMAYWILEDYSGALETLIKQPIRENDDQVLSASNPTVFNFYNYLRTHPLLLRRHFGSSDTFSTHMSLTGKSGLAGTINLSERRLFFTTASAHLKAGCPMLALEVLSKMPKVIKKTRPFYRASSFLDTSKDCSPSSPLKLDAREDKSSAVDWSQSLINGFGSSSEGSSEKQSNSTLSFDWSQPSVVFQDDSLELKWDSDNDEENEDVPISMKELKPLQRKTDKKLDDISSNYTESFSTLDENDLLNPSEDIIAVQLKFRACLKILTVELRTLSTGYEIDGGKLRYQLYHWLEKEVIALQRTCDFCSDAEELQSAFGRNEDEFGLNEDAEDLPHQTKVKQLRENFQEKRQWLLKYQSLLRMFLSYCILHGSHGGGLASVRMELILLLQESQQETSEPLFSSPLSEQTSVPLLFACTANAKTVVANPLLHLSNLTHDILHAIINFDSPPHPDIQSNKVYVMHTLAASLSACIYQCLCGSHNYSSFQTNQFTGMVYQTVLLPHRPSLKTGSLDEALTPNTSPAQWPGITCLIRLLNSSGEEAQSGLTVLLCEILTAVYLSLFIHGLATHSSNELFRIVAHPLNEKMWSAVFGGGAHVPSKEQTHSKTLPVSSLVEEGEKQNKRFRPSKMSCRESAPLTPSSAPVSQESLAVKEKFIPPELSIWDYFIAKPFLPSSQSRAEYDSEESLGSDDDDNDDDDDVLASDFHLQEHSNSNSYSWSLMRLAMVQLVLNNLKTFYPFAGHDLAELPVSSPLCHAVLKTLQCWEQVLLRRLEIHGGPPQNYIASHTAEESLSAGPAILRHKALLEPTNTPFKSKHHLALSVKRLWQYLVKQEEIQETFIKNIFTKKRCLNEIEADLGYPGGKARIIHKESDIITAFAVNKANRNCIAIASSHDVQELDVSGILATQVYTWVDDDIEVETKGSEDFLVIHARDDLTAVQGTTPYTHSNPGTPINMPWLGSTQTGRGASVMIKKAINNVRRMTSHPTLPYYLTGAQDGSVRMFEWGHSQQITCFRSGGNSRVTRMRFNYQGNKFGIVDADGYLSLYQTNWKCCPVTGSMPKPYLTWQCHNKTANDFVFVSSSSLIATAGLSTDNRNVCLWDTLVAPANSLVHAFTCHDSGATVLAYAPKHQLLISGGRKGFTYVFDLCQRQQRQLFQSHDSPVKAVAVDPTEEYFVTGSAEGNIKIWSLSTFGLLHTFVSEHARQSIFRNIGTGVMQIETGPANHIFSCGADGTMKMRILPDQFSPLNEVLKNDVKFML
Sequence of UniProt Q8WX92 (Q8WX92 whole entry, one chain of several): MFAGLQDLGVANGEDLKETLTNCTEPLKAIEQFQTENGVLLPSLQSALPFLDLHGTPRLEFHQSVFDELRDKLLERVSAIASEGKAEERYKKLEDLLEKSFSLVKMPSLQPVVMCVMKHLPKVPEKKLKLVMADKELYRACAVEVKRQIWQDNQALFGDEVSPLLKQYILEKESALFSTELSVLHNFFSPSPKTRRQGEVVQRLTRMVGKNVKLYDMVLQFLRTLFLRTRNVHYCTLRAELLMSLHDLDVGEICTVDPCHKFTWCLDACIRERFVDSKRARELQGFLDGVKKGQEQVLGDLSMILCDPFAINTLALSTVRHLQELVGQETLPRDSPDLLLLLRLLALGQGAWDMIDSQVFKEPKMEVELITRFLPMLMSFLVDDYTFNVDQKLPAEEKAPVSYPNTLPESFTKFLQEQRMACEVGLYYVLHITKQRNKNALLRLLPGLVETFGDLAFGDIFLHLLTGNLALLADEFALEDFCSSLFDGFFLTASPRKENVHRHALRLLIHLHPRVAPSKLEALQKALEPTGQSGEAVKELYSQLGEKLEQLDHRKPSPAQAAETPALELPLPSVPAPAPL
Sequence of UniProt Q9BZL6 (Q9BZL6 whole entry, one chain of several): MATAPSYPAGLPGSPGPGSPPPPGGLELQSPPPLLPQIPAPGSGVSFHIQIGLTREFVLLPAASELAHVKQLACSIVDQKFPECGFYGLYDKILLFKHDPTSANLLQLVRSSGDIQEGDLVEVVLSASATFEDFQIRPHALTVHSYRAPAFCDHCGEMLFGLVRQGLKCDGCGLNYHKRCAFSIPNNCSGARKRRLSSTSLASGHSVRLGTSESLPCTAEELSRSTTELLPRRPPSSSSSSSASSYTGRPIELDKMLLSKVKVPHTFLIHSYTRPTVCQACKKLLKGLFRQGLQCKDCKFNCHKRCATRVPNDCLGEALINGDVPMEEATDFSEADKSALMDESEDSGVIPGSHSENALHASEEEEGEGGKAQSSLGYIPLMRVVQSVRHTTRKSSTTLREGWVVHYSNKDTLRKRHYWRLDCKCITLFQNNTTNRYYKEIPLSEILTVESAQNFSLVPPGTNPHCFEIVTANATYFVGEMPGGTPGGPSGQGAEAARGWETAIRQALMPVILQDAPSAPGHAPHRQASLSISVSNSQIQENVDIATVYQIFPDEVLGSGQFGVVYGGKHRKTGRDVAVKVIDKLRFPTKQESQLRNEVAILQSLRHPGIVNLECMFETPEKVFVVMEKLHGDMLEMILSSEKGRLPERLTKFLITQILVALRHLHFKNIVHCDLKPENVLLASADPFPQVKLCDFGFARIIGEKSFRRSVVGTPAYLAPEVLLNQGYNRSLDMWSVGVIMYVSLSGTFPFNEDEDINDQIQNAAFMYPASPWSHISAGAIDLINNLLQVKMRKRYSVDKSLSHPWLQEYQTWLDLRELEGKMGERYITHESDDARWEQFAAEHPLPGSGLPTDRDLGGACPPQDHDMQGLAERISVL

Take A0A0X1KG71|Q8WX92 (UniProt Q8WX92): the NP40-soluble protein abundance is, setting by setting: (concentration: 0.1mM) 0.9588 ± 0.0051; (concentration: 0.5mM) 0.964 ± 0.014; (concentration: 1mM) 0.9785 ± 0.0083; (concentration: 2mM) 0.973 ± 0.016; (concentration: 4mM) 0.957 ± 0.025; (concentration: 6mM) 0.96 ± 0.012. Also, the NP40-soluble protein abundance worked out at 0.936 ± 0.024 (concentration: 8mM) and 0.946 ± 0.02 (concentration: 10mM).

As to B4DTS2|Q9BZL6 (UniProt Q9BZL6), the NP40-soluble protein abundance is 1.02 ± 0.021 (concentration: 0.1mM); 1.04 ± 0.034 (concentration: 0.5mM); 0.992 ± 0.053 (concentration: 1mM); 1.02 ± 0.055 (concentration: 2mM); 1 ± 0.059 (concentration: 4mM); 0.97 ± 0.031 (concentration: 6mM). The NP40-soluble protein abundance (concentration: 8mM) came to 0.946 ± 0.045 and the NP40-soluble protein abundance (concentration: 10mM) stood at 0.946 ± 0.033.

In the case of “A0A0R4J2F3|Q9Y2S0|Q9Y2S0-2 (UniProt Q9Y2S0)”, the NP40-soluble protein abundance runs as follows: (concentration: 0.1mM) 1.01 ± 0.075; (concentration: 0.5mM) 0.925 ± 0.056; (concentration: 1mM) 1.11 ± 0.2; (concentration: 2mM) 1.16 ± 0.14; (concentration: 4mM) 1.2 ± 0.17; (concentration: 6mM) 1.17 ± 0.12. The NP40-soluble protein abundance reads like this: (concentration: 8mM) 1.15 ± 0.21; (concentration: 10mM) 1.24 ± 0.28.

Consider F5H269|Q9Y485 (UniProt Q9Y485), for which the NP40-soluble protein abundance was found to be 0.991 ± 0.013 (concentration: 0.1mM); 1.11 ± 0.081 (concentration: 0.5mM); 1.05 ± 0.096 (concentration: 1mM); 1.01 ± 0.087 (concentration: 2mM); 1.04 ± 0.09 (concentration: 4mM); 1.06 ± 0.088 (concentration: 6mM). Besides, the NP40-soluble protein abundance (concentration: 8mM) worked out at 1.12 ± 0.15 and the NP40-soluble protein abundance (concentration: 10mM) was determined as 1.11 ± 0.11.

Regarding “A0A0C4DFX4|Q6ZRS2|Q6ZRS2-2|Q6ZRS2-3 (UniProt Q6ZRS2)”, the NP40-soluble protein abundance runs as follows: (concentration: 0.1mM) 1.12 ± 0.075; (concentration: 0.5mM) 1.11 ± 0.013; (concentration: 1mM) 1.3 ± 0.042; (concentration: 2mM) 1.44 ± 0.17; (concentration: 4mM) 1.6 ± 0.21; (concentration: 6mM) 1.62 ± 0.17. The NP40-soluble protein abundance was determined as 1.86 ± 0.33 (concentration: 8mM) and 1.83 ± 0.29 (concentration: 10mM).
